# Experimental data as given in PubChem BioAssay (NCI).
# The panel holds about 83,000 compounds, 20% with a hit somewhere; the sample as a whole holds those more often.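 Assay: single dose, 48 h. Readout: percent growth (0 = no net growth; negative = cell death). Active: <10.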 A number with no mark means an inactive call. Calls of active or inactive are those of the source.
# Tests used:
# Assay in all cases: NCI-60 one-dose screen, 48 h (100 = growth as untreated, 0 = no growth, -100 = all killed)
# Conditions in all cases: 10 µM unless noted
# NCI-H23 lung = system: NCI-H23 lung
# NCI-H226 lung = system: NCI-H226 lung
# NCI-H322M lung = system: NCI-H322M lung
# HOP-62 NSCLC = system: HOP-62 NSCLC
# NCI-H460 lung = system: NCI-H460 lung
# HOP-92 NSCLC = system: HOP-92 NSCLC
# NCI-H522 lung = system: NCI-H522 lung
# A549/ATCC NSCLC = system: A549/ATCC NSCLC
# 786-0 renal = system: 786-0 renal
# COLO 205 colon = system: COLO 205 colon
Structure (SMILES),growth (NCI-H23 lung),growth (NCI-H226 lung),growth (NCI-H322M lung),growth (HOP-62 NSCLC),growth (NCI-H460 lung),growth (HOP-92 NSCLC),growth (NCI-H522 lung),growth (A549/ATCC NSCLC),growth (786-0 renal),growth (COLO 205 colon)
O=C(NNc1nc2cc(F)c(F)cc2n2cccc12)c1ccncn1,18.3%,16.2%,28.9%,26.8%,9.5% (active),62.7%,2.02% (active),18%,11.9%,19.9%
N#Cc1c(NC(=O)c2ccc(F)c(Cl)c2)sc2c1CCC(=O)C2,-7.87% (active),18.3%,53.6%,8.63% (active),4.07% (active),-37.4% (active),3.24% (active),19.4%,21.3%,-50.2% (active)
COc1cc(C(=O)c2cc(C(C)=O)c3c4ccccc4ccn23)cc(OC)c1OC,64.4%,66.8%,74.8%,56%,45.1%,26.8%,52%,61.1%,70.1%,38.6%
CS(=O)(=O)c1ccc2c(c1)c1c(n2S(=O)(=O)c2ccc(Cl)cc2)CCCC1,36.3%,53.6%,49.1%,38.5%,9.54% (active),32.7%,-44.5% (active),48.7%,40.4%,-36.3% (active)
Nc1cc(F)ccc1NC(=O)c1ccc(NC(=O)C/C=C/c2cccnc2)cn1,32%,46.8%,40.2%,29.6%,30%,5.74% (active),-4.98% (active),31.5%,41.8%,1.22% (active)
COc1cc2cc(Oc3ccc(NC(=O)Nc4cccc(C(F)(F)F)c4)cc3)c(C)nc2cc1OCCN(C)C,91.2%,104%,117%,105%,99.9%,74.7%,102%,96.7%,88.7%,98.5%
CC(=O)Nc1ccc(NC(=O)Nc2cccc(-c3nc(-c4ccc(NC(=O)c5cccs5)cc4Cl)no3)c2)cc1C(F)(F)F,-60.2% (active),-41.2% (active),-8.96% (active),-74.8% (active),-59.4% (active),-46.8% (active),-39.6% (active),-27.1% (active),-43.4% (active),-64.4% (active)
CN1C(=O)N(C)C2C1NN=c1s/c(=C\c3ccccn3)c(=O)n12 (stereo not given),99.1%,99.7%,99.6%,100%,108%,96.6%,93.4%,99.8%,101%,110%
CCN1CCN(Cc2ccc(C(=O)Nc3nc4ccc(Oc5ccnc(C(=O)NC)c5)cc4s3)cc2C(F)(F)F)CC1,42%,76.3%,66.1%,63.9%,26.2%,37.4%,58.9%,60.1%,39.5%,-43% (active)
Clc1ccc(-c2csc(Nc3cccc(Nc4csc(-c5ccc(Cl)cc5)n4)c3)n2)cc1,72.3%,74.6%,68.9%,85.3%,79.1%,75.9%,45.6%,88.5%,104%,94.2%
C=CCn1c(SCC(=O)Nc2cccc(C(=O)/C=C/c3ccccc3)c2)nc2ccccc2c1=O,77.2%,78.1%,91.5%,113%,91.8%,76.1%,86.2%,82.6%,100%,120%
COc1cc(/C=C/C(=O)c2ccc(N3CCN(C)CC3)cc2)ccc1F,84.4%,67.3%,84.2%,86.4%,102%,54.3%,97.2%,76.7%,88.4%,64.9%
Nc1nc(-c2cccc([N+](=O)[O-])c2)c(N=Nc2ccccc2[N+](=O)[O-])s1,3.8% (active),4.17% (active),76.7%,-36.1% (active),39.5%,-28.4% (active),26.4%,36.1%,-66.4% (active),93.7%
C#C[C@]1(O)CC[C@H]2[C@@H]3CC=C4c5sc(Nc6nc(C)cc(OC)n6)nc5CC[C@]4(C)[C@H]3CC[C@@]21C,71.9%,71%,92.9%,40%,21.9%,43.9%,88.1%,53.9%,-4.27% (active),78.5%
CCOC(=O)/C=c1\sc2n(c1=O)C1C(NN=2)N(CC)C(=O)N1CC (stereo not given),79.6%,81.2%,78.9%,71.6%,37.8%,75.3%,33.3%,62.1%,63%,51.3%
Cn1c(SC(C(=O)Nc2ccc(F)cc2)c2ccccc2)nc2ccccc2c1=O (stereo not given),103%,102%,111%,99.6%,112%,86.9%,93.1%,99.1%,102%,119%
CCOC(=O)/C(F)=C/C1CC1C1CCCCC1 (stereo not given),97.4%,104%,105%,122%,104%,83.1%,103%,104%,102%,110%
CCn1c2ccc(/C=N/NS(=O)(=O)CCN(C)C)cc2c2cc(/C=N/NS(=O)(=O)CCN(C)C)ccc21,97.4%,96.5%,85.7%,82.7%,101%,92.2%,86.6%,101%,92%,115%
O=C1c2cc(Br)ccc2-n2c1nc1cc(Br)ccc1c2=O,58.6%,78.3%,88.7%,82.3%,85.4%,134%,68.9%,67.1%,88.5%,85.7%
CCCCCCNC(=O)Oc1ccc(/C(=C(\C)c2ccc(OC)cc2)c2ccc(OCCN(C)C)cc2)cc1,84.4%,105%,89%,89.8%,67.6%,50.4%,98%,74.7%,62.3%,90.4%

Structure (SMILES),growth (NCI-H23 lung),growth (NCI-H226 lung),growth (NCI-H322M lung),growth (HOP-62 NSCLC),growth (NCI-H460 lung),growth (HOP-92 NSCLC),growth (NCI-H522 lung),growth (A549/ATCC NSCLC),growth (786-0 renal),growth (COLO 205 colon)
CC1CCc2c(sc3nc(SCC(=O)N/N=C/c4ccc(Cl)cc4)n(-c4ccccc4)c(=O)c23)C1 (stereo not given),90.7%,91%,98.1%,78.4%,107%,107%,93.6%,101%,96.5%,135%
O=C(O)CNS(=O)(=O)c1ccc(Oc2ccc(S(=O)(=O)NCC(=O)O)cc2)cc1,101%,107%,101%,91.9%,101%,103%,94.7%,101%,100%,109%
Cc1nn(-c2ccc(Cl)cc2)c(C)c1N=Nc1ccc2oc(=O)ccc2c1,82.4%,92.9%,104%,91.7%,64.9%,76.8%,81.7%,77.6%,78.8%,105%
CC(=O)Nc1nc2c(s1)C1=CC[C@H]3[C@@H]4CC[C@H](C(C)=O)[C@@]4(C)CC[C@@H]3[C@@]1(C)CC2,81.2%,94.8%,77.1%,62.8%,64.4%,105%,90.8%,51.7%,25%,57%
O=C(CSc1ccc(-c2nc3ccccc3[nH]2)cn1)N1CCN(c2ccccc2F)CC1,67.3%,59.6%,101%,89.8%,88.5%,71.9%,52.4%,81.2%,95.4%,79.7%
C=CCn1c(SCC(=O)Nc2cccc(C(=O)/C=C/c3ccccc3Cl)c2)nc2ccccc2c1=O,94.7%,91.8%,92%,108%,93%,70.7%,84.8%,86.2%,88%,113%
Cn1ccnc1C(=O)/C=C/c1ccc(C(=O)Nc2ccc(NC(=O)CCNC(=O)c3csc(Br)n3)cc2)cc1,43.5%,84.5%,66.2%,62.6%,46.2%,103%,29%,64.5%,66.3%,85.7%
CC(C)Sc1nc(NC2CC2)c(C#N)c(-c2ccccc2)n1,67.5%,69.8%,67.6%,71.5%,54.5%,76.1%,89.2%,62.9%,35%,79.6%
COc1cc(CNC(=O)/C=C/c2ccccc2)ccc1OCC(=O)NO,103%,97.4%,103%,102%,109%,98.4%,89.9%,101%,103%,102%
CCOC(=O)Nc1ccc(-c2nc(-c3cccc(O)c3)c(-c3ccnc(Br)c3)[nH]2)cc1,31%,40.6%,54.7%,25.2%,37.6%,38.3%,25.1%,16%,20.5%,43.6%
C#C[C@]1(O)CC[C@H]2[C@@H]3CC=C4c5sc(Nc6ccncc6)nc5CC[C@]4(C)[C@H]3CC[C@@]21C,2.43% (active),-4.76% (active),31.7%,-42.3% (active),4.53% (active),4.3% (active),-37% (active),-14.7% (active),-60.2% (active),-46.9% (active)
Cc1ccc(-c2csc(N/N=C/c3nc4ccccc4n3C3CC3)n2)cc1,82.9%,64.2%,91.5%,74.9%,84.4%,92.8%,-72.4% (active),41.1%,108%,8.64% (active)
COc1ccc2c(c1)c(-c1nnc(N)nc1-c1cn(C)c3ccccc13)cn2C,92.4%,86.5%,90.4%,89.1%,99.5%,97.9%,85%,95.8%,90.7%,104%
N#Cc1c(-c2cccs2)cc(-c2cnccn2)nc1SCC(=O)NNC(=S)Nc1ccc(F)cc1,108%,117%,97.3%,106%,105%,112%,95.5%,100%,99.3%,112%
COC(=O)c1c(C(=O)OC)c2n(CC(=O)Nc3cccc4cccnc34)c3ccccc3n2c1C(=O)c1ccc(C)cc1,94.1%,88%,99%,96%,103%,89.7%,80.5%,91.2%,101%,114%
COc1ccc(C2CC(c3ccc(Nc4nc(NCCO)nc(Nc5ccc(Cl)cc5)n4)cc3)=Nc3c(N)nc(N)nc3N2)cc1 (stereo not given),57.8%,88.7%,93.2%,37.4%,63%,74.6%,56.1%,95.1%,71%,92.1%
O=S(=O)(NC1CC2CCC1C2)c1ccc2c(c1)C(=NO)c1cc(S(=O)(=O)NC3CC4CCC3C4)ccc1-2 (stereo not given),-84.2% (active),75.2%,58.3%,-70.5% (active),23.5%,-4.1% (active),32.4%,75%,31.3%,85.5%
CN1CCN(c2ccc3c(c2)nc(NNC(=O)c2ccncn2)c2cccn23)CC1,36.2%,44.5%,30.2%,35.7%,27.4%,53.1%,18.2%,23.3%,9.5% (active),17.9%
COCCOc1ccc(-c2csc(NC(=O)CN3CCN(CCO)CC3)n2)cc1NS(=O)(=O)c1cccc2c(N(C)C)cccc12,78%,70.9%,68.4%,81%,98.2%,13.3%,24.1%,92%,37.1%,69.8%
C#C[C@]1(O)CC[C@H]2[C@@H]3CC=C4c5sc(-c6ccc(OC)cc6)nc5CC[C@]4(C)[C@H]3CC[C@@]21C,73.7%,69.3%,74.5%,70.8%,43.5%,102%,80.6%,74.7%,16.8%,81.9%
